# Experimental data: PubChem BioAssay AID1159580 (chemical genetic matrix, 2015)
# Hit rate of the full screen: of about 5,500 compounds, about 2,000 (36%) were called active. About 18% were inconclusive and are not listed. This is one part of the list. A number with no mark means an inactive call. Cut-off read from the data, not from the text of the source: active = normalized growth mostly below about 0.91 (no sharp cut-off); inconclusive = no clear call, values can overlap the other calls; inactive = mostly above about 0.92.
# Assay: chemical genetic growth profiling, strain panel (AID 1159580);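 note: tested at 20 µM; growth read once vehicle control cultures reached saturation at 30 °C; 1 = growth at the plate median or of vehicle wells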
# Conditions: growth OD
# [1] = S. cerevisiae deletion strains, locus YAL013W, strain DEP1, stronger effect = lower value
# [2] = S. cerevisiae deletion strains, locus YBR229C, strain ROT2, stronger effect = lower value
# [3] = S. cerevisiae deletion strains, locus YCL061C, strain MRC1, stronger effect = lower value
# [4] = S. cerevisiae deletion strains, locus YDL101C, strain DUN1, stronger effect = lower value
# [5] = S. cerevisiae deletion strains, locus YDR150W, strain NUM1, stronger effect = lower value
# [6] = S. cerevisiae deletion strains, locus YEL061C, strain CIN8, stronger effect = lower value
# [7] = S. cerevisiae deletion strains, locus YGR078C, strain PAC10, stronger effect = lower value
# [8] = S. cerevisiae deletion strains, locus YHR030C, strain SLT2, stronger effect = lower value
# [9] = S. cerevisiae deletion strains, locus YHR087W, strain rtc3, stronger effect = lower value
# [10] = S. cerevisiae deletion strains, locus YJL187C, strain SWE1, stronger effect = lower value
# [11] = S. cerevisiae deletion strains, locus YJR043C, strain POL32, stronger effect = lower value
# [12] = S. cerevisiae deletion strains, locus YJR075W, strain HOC1, stronger effect = lower value
# [13] = S. cerevisiae deletion strains, locus YKL190W, strain CNB1, stronger effect = lower value
# [14] = S. cerevisiae deletion strains, locus YLR039C, strain RIC1, stronger effect = lower value
# [15] = S. cerevisiae deletion strains, locus YLR058C, strain SHM2 (second series), stronger effect = lower value
# [16] = S. cerevisiae deletion strains, locus YLR085C, strain ARP6, stronger effect = lower value
# [17] = S. cerevisiae deletion strains, locus YLR262C, strain YPT6, stronger effect = lower value
# [18] = S. cerevisiae deletion strains, locus YML094W, strain GIM5, stronger effect = lower value
# [19] = S. cerevisiae deletion strains, locus YMR219W, strain ESC1, stronger effect = lower value
# [20] = S. cerevisiae deletion strains, locus YMR263W, strain SAP30, stronger effect = lower value
# [21] = S. cerevisiae deletion strains, locus YNL153C, strain GIM3, stronger effect = lower value
# [22] = S. cerevisiae deletion strains, locus YNL298W, strain CLA4 (second series), stronger effect = lower value
# [23] = S. cerevisiae deletion strains, locus YNL322C, strain KRE1, stronger effect = lower value
# [24] = S. cerevisiae deletion strains, locus YNR030W, strain Alg12, stronger effect = lower value
# [25] = S. cerevisiae deletion strains, locus YOL006C, strain TOP1, stronger effect = lower value
# [26] = S. cerevisiae deletion strains, locus YPL055C, strain LGE1, stronger effect = lower value
# [27] = S. cerevisiae deletion strains, locus YPL241C, strain CIN2, stronger effect = lower value
# [28] = S. cerevisiae deletion strains, locus YPR135W, strain CTF4, stronger effect = lower value
# [29] = S. cerevisiae deletion strains, locus YDL134C, strain PPH21, stronger effect = lower value
# [30] = S. cerevisiae deletion strains, locus YGR229C, strain SMI1, stronger effect = lower value
compound,measurement,setting,value
O=C1OC2COC(=O)C2C=C1NC(=O)c1ccc(Cl)cc1 (centres undefined),normalized growth,[1],0.914 (active)
same,normalized growth,[2],0.372 (active)
same,normalized growth,[3],0.125 (active)
same,normalized growth,[4],0.154 (active)
same,normalized growth,[5],0.939
same,normalized growth,[6],0.882 (active)
same,normalized growth,[7],0.438 (active)
same,normalized growth,[8],0.38 (active)
same,normalized growth,[9],0.225 (active)
same,normalized growth,[10],0.381 (active)
same,normalized growth,[11],0.793 (active)
same,normalized growth,[12],0.0733 (active)
same,normalized growth,[13],0.913 (active)
same,normalized growth,[14],0.422 (active)
same,normalized growth,[15],0.506 (active)
same,normalized growth,[16],0.836
same,normalized growth,[17],0.436 (active)
same,normalized growth,[18],0.82 (active)
same,normalized growth,[19],0.143 (active)
same,normalized growth,[20],0.921
same,normalized growth,"S. cerevisiae deletion strains, locus YMR307W, strain GAS1, stronger effect = lower value",0.786
same,normalized growth,[21],0.329 (active)
same,normalized growth,[22],0.698 (active)
same,normalized growth,[23],0.967
same,normalized growth,[24],0.978
same,normalized growth,[25],0.72 (active)
same,normalized growth,[26],0.942
same,normalized growth,[27],0.975
same,normalized growth,[28],0.627 (active)
Clc1cc(Cl)cc(-n2cccc2)c1,normalized growth,[1],1.02
same,normalized growth,[2],0.995
same,normalized growth,[3],1.03
same,normalized growth,[4],1.01
same,normalized growth,[29],0.969
same,normalized growth,[5],1.04
same,normalized growth,[6],0.963
same,normalized growth,[7],1
same,normalized growth,[30],0.98
same,normalized growth,[8],0.975
same,normalized growth,[9],0.989
same,normalized growth,[10],1
same,normalized growth,[11],1.02
same,normalized growth,[12],0.981
same,normalized growth,[13],0.988
same,normalized growth,[14],1.04
same,normalized growth,[15],0.994
same,normalized growth,[16],0.949
same,normalized growth,[17],1.05
same,normalized growth,[18],0.991
same,normalized growth,[19],0.997
same,normalized growth,[20],1.01
same,normalized growth,[21],1.01
same,normalized growth,[22],0.951
same,normalized growth,[23],1
same,normalized growth,[24],0.98
same,normalized growth,[25],0.977
same,normalized growth,[26],0.981
same,normalized growth,[27],0.987
same,normalized growth,[28],0.917
Clc1cc(Cl)c(Cl)c(-n2cccc2)c1Cl,normalized growth,[1],0.855 (active)
same,normalized growth,[2],0.914 (active)
same,normalized growth,[4],0.893 (active)
same,normalized growth,[29],0.826 (active)
same,normalized growth,[5],0.863
same,normalized growth,[6],0.763 (active)
same,normalized growth,[7],0.813 (active)
same,normalized growth,[30],0.752 (active)
same,normalized growth,[8],0.178 (active)
same,normalized growth,[9],0.8 (active)
same,normalized growth,[11],0.887 (active)
same,normalized growth,[12],0.707 (active)
same,normalized growth,[13],0.622 (active)
same,normalized growth,[14],0.304 (active)
same,normalized growth,[15],0.938
same,normalized growth,[16],0.41 (active)
same,normalized growth,[17],0.216 (active)
same,normalized growth,[18],0.691 (active)
same,normalized growth,[19],0.952
same,normalized growth,[20],0.916
same,normalized growth,[21],0.933
same,normalized growth,[22],0.641 (active)
same,normalized growth,[23],0.956
same,normalized growth,[24],0.631 (active)
same,normalized growth,[25],0.395 (active)
same,normalized growth,[26],0.785 (active)
same,normalized growth,[27],0.701 (active)
same,normalized growth,[28],0.543 (active)
CCCc1cc(Br)c(-n2cccc2)c(Br)c1,normalized growth,[1],0.998
same,normalized growth,[2],0.993
same,normalized growth,[4],1.01
same,normalized growth,[5],1.01
same,normalized growth,[6],1.02
same,normalized growth,[7],0.997
same,normalized growth,[8],1.08
same,normalized growth,[9],0.994
same,normalized growth,[10],0.992
same,normalized growth,[11],1.02
same,normalized growth,[12],0.994
same,normalized growth,[14],1.09
same,normalized growth,[15],0.998
same,normalized growth,[16],1.08
same,normalized growth,[17],1.05
same,normalized growth,[18],1.01
same,normalized growth,[19],0.994
same,normalized growth,[20],0.938
same,normalized growth,[21],1.01
same,normalized growth,[22],1.06
same,normalized growth,[23],0.997
same,normalized growth,[24],1.01
same,normalized growth,[25],1.04
same,normalized growth,[26],1.13
same,normalized growth,[27],1.02
same,normalized growth,[28],1.05
same,normalized growth,"S. cerevisiae strains, strain wild type, stronger effect = lower value",1.03
